# Screening data deposited in PubChem BioAssay by National Center for Advancing Translational Sciences (NCATS).
# This is a sample that favours compounds with a hit; in the whole collection about 2.4% have one here.
# Pol eta inh-1: blocks human DNA polymerase eta activity | recombinant Pol eta, fluorescent DNA replication assay | Potency, µM (doses to about 114 µM), without a hit: at the highest dose activity change, negative = inhibition, actives largely listed as inhibitors | hit rate 1.2% among 390,000; also: % is scaled to controls: 0 for no effect and ±100 for the full control effect
# Target sequence (Q9Y253 whole entry, looked up): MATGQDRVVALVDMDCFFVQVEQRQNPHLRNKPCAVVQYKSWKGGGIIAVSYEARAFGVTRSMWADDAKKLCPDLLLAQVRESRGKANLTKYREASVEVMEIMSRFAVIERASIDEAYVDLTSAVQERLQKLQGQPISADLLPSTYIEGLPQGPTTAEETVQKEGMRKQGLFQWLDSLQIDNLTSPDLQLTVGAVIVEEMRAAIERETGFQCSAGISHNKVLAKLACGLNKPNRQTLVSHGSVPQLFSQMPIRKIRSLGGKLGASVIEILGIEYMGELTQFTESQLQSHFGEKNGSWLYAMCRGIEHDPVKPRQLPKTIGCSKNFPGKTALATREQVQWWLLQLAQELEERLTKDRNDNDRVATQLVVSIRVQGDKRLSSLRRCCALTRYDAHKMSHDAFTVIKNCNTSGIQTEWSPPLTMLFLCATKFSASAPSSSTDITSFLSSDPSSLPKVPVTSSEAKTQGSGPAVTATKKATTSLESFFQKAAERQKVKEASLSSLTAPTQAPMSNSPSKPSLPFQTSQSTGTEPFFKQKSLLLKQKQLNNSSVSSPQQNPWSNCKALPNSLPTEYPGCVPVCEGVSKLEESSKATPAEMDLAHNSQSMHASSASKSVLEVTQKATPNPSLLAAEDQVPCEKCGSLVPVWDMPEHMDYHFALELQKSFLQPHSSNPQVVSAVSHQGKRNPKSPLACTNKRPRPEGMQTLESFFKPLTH
#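 Pol eta at 10 nM preincubated with compounds 15 min at room temperature; reaction started with fluorescent substrate (50 nM final) and read kinetically at 0 and 10 min.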
# FEN1 inh: human FEN1 inhibition; P39748; Recombinant FEN1 flap cleavage, fluorescence, 15 min; Potency, µM (top dose mostly 114 µM), inactives show at the top dose activity change, negative = inhibition, hits mostly inhibitors; hit rate 0.35% among 390,000; also: % is scaled to controls: 0 for no effect and ±100 for the full control effect; nearly all actives have a fitted effect of over 65% in size
#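 Compounds are tested as a concentration series against 10 nM FEN1; after a 15 min room-temperature preincubation, 50 nM substrate starts cleavage, with plate reads at 0 and 15 min. Normalized responses are fitted by a Hill equation.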
# POLB inh: inhibitors of human DNA polymerase beta. Potency, µM (highest dose often 114 µM), inactives show at the top dose activity change, negative = inhibition, hits mostly inhibitors. AID 485314. Pol beta primer extension/strand displacement, fluorescence kinetic. hit rate 1.3% among 340,000. P06746; also: % is scaled to controls: 0 for no effect and ±100 for the full control effect
#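 Pol beta (10 nM) and compounds were preincubated 15 min at room temperature, then 50 nM substrate (final) started primer extension/strand displacement. Reads were taken at 0 and 10 min; concentration-response data were fitted to a four-parameter Hill equation.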
# Pol kappa inh-1: blocks human DNA polymerase kappa activity; Q9UBT6; Potency, µM (doses to about 107 µM), for the others: top-dose activity, negative = inhibition, usual class: inhibitors; purified Pol kappa, fluorescent DNA synthesis assay, 10 min; AID 588579; hit rate 0.53% among 400,000; also: % is scaled to controls: 0 for no effect and ±100 for the full control effect
#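 10 nM Pol kappa was preincubated with compounds for 15 min at room temperature. Reaction started with 50 nM (final) substrate. Fluorescence read kinetically at 0 and 10 min.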
# WRN inhibitor: inhibitors of human WRN helicase; Q14191; Potency, µM (top dose mostly 114 µM), for the others: at the top dose activity change, negative = inhibition, most hits filed as inhibitors; hit rate 0.46% among 360,000; WRN helicase unwinding, fluorescent forked duplex, kinetic; AID 651768; also: % is scaled to controls: 0 for no effect and ±100 for the full control effect; nearly all actives have a fitted effect of over 55% in size
#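 Kinetic red-fluorescence monitoring (525/598 nm) tracks WRN helicase activity after 100 nM fluorophore-quencher forked duplex and 2 mM ATP are added to 20 nM enzyme pretreated 15 min at room temperature with compound.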
# Pol iota inh: inhibitors of human DNA polymerase iota | Q9UNA4 | Pol iota fluorescent replication assay, 10 min | Potency, µM (top dose mostly 115 µM), for the others: top-dose activity, negative = inhibition, most hits filed as inhibitors | hit rate 1% among 390,000 | AID 588590
#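 Fluorescent replication assay read twice, at 0 min and 10 min after adding 50 nM (final) substrate. Enzyme (10 nM) and compounds were first incubated 15 min at room temperature; enzyme-free buffer wells were negative controls.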
# Pol kappa inh-2: Pol kappa (human) inhibition, cherry-pick confirmation; shares compounds with Pol eta inh-1; purified Pol-kappa, fluorescent strand-displacement substrate; Potency, µM, most hits filed as inhibitors; hit rate 76% among 920
# Pol eta inh-2: confirmation of human DNA polymerase eta inhibitors. AID 720502. Potency, µM, hits mostly inhibitors. Pol eta primer extension, TAMRA/BHQ fluorescence, 10 min. hit rate 64% among 2,600. shares compounds with Pol eta inh-1
# * = called active by the depositor; ? = inconclusive; / = no result given; [ ] = remark or other dose. Calls follow the shape of the dose curve; as a rule, active = well fitted curve in the direction sought with a large enough effect; inconclusive = small, poorly fitted or top-dose-only effect, or another doubt; inactive = no such curve, though single readings can be large; an effect the other way counts as inactive or inconclusive. Potency is read from the fitted curve at half-maximal effect.
SMILES,Pol eta inh-1,FEN1 inh,POLB inh,Pol kappa inh-1,WRN inhibitor,Pol iota inh,Pol eta inh-2,others
Cc1cc(NC(=O)c2cc(S(=O)(=O)N3CCCCC3)ccc2C)no1,22µM*,7%,/,?,-25%,?,?,
COc1cc2c(cc1OC)-c1cc(Nc3ccc(C(=O)O)cc3)nc(=O)n1CC2,35µM*,-23%,?,-27%,?,?,?,
COc1ccc(-c2cc(C(F)(F)F)n3nc(C(=O)NCc4ccco4)cc3n2)cc1,-9%,-5%,3%,-13%,-24%,-2%,/,
COc1ccc(C2C3=C(Nc4ncnn42)c2ccccc2CCC3)cc1 (stereo not drawn),12%,-8%,19%,-5%,-8%,7%,/,
O=C(Cn1ncc(Cl)c(Cl)c1=O)N1CCOCC1,-18%,-2%,1%,-7%,3%,43%,/,
CC(C)(C)C1CCc2onc(C(=O)Nc3sc4c(c3C(N)=O)CCCC4)c2C1 (stereo not drawn),-10%,?,?,-2%,/,-16%,/,
Cc1[nH]n(C(N)=S)c(=O)c1N=Nc1cccc([N+](=O)[O-])c1C,-10%,4%,-9%,-4%,-4%,-5%,/,
C=CCn1c(SCC(=O)NCc2ccco2)nc2ccccc2c1=O,-7%,-9%,-24%,-13%,-14%,-6%,/,
COc1ccccc1C(=O)CC(=O)c1ccccc1,-3%,-11%,-4%,-12%,-9%,1%,/,
CC1C(=O)Nc2ccc(S(=O)(=O)NCc3ccc(N(C)C)cc3)cc2NC1=O (stereo not drawn),?,2%,-7%,2%,/,9%,?,
COc1c(CC=C(C)C)cc(C2CC(=O)c3c(O)cc(O)cc3O2)c(CC=C(C)C)c1O (stereo not drawn),-2%,?,/,-5%,-6%,-25%,/,
O=C1NC(=O)/C(=C/c2cccc3ccccc23)S1,-4%,-2%,16%,-14%,-10%,?,/,
O=C(NCCc1nc2ccccc2n1CCOc1ccccc1)C1CCCCC1,/,0%,/,-16%,/,-4%,/,
CCn1c(SCC(=O)NCc2cccs2)nnc1-c1cccs1,-5%,5%,-7%,-5%,-4%,8%,/,
O=C(NN1C(=O)/C(=C/c2ccc(O)c(O)c2)SC1=S)c1ccccc1,1.1µM*,-34%,18µM*,40µM*,?,22µM*,?,
Cc1cc(C(Br)(Br)Br)nc2ccccc12,/,-17%,/,-16%,/,?,/,
O=C(C1Cc2ccccc2CN1S(=O)(=O)c1ccc(F)cc1)N1CCOCC1 (stereo not drawn),-2%,11%,10%,-3%,4%,21%,/,
Cc1ccc([N+](=O)[O-])cc1S(=O)(=O)Nc1ccc(C(=O)N2CCN(C(=O)c3ccco3)CC2)cc1,22µM*,-15%,/,?,-5%[11.6 µM],?,?,
O=C(COc1ccccc1)NCCSCc1ccco1,14µM*,-3%,?,?,-33%[57.1 µM],?,?,
O=C(O)c1ccc(-n2c(-c3cc(-c4ccco4)[nH]n3)n[nH]c2=S)cc1,10µM*,3%,?,?,?,?,30*,
O=C(COC(=O)/C=C/c1ccco1)Nc1ccc(F)cc1Cl,?,12%,22µM*,?,-24%[11.6 µM],?,?,
O=C(O)c1cnn(-c2ccccc2)c1-c1ccncc1,22µM*,-14%,?,?,-1%[11.6 µM],?,60*,Pol kappa inh-2=19*
Cc1cc(NC(=O)c2cc([N+](=O)[O-])cc([N+](=O)[O-])c2C)no1,32µM*,14%,?,?,-17%,56µM*,?,
CC1(C)OC(=O)C(=Cc2ccc(-c3ccc(Cl)c(C(=O)O)c3)o2)C(=O)O1,10µM*,?,?,40µM*,45µM*,?,27*,
COc1cccc2c(N/N=C/c3ccccc3)cc(C)nc12,0%,-20%,13%,0%,0%,-10%,/,
SMILES,Pol eta inh-1,FEN1 inh,POLB inh,Pol kappa inh-1,WRN inhibitor,Pol iota inh,Pol eta inh-2,others
COc1cc(/C=C/c2[nH]c(=O)[nH]c(=O)c2[N+](=O)[O-])cc([N+](=O)[O-])c1O,22µM*,?,?,-16%,-13%[11.6 µM],?,60*,Pol kappa inh-2=?
O=C(O)c1cc(S(=O)(=O)N2CCN(S(=O)(=O)c3ccc4ccccc4c3)CC2)ccc1Br,18µM*,-10%,/,-36%,-11%[11.6 µM],?,48*,Pol kappa inh-2=17*
C=C1C(=O)OC2C1CCC(C)C1C=CC(=O)C12C (stereo not drawn),14µM*,5%,/,-39%,-19%,45µM*,?,
c1ccc(Nc2c(-c3ccco3)nc3ccccn23)cc1,-7%,1%,3%,-5%,1%,46%,/,
O=[N+]([O-])c1ccccc1/C=C/c1ccnc2ccccc12,/,-26%,/,-19%,/,?,/,
Cc1[nH]n(-c2ncc(-c3ccccc3)s2)c(=O)c1C(c1ccc(Cl)cc1)C(C#N)C#N (stereo not drawn),28µM*,-7%,32µM*,?,?,?,?,
NNc1cc([N+](=O)[O-])cc2c1C(=O)N(Cc1ccccc1)S2=O (stereo not drawn),45µM*,-21%,?,79µM*,-10%[57.1 µM],35µM*,?,Pol kappa inh-2=?
CC1=NOC(=O)/C1=C\c1ccc(-c2ccc(Br)cc2C(=O)O)o1,40µM*,-11%,13µM*,79µM*,50µM*,?,/,Pol kappa inh-2=34*
O=c1c2ccccc2nc2sc(Nc3ccc4c(c3)CCC4)nn12,/,/,/,/,/,/,/,Pol kappa inh-2=38*
COc1ccc(-n2cccc2/C=C2/NC(=O)N(c3cccc(Cl)c3)C2=O)cc1,-1%,2%,18%,-2%,-6%,18%,/,
COc1ccc(-n2c(O)c(C=Nc3ccccc3)c3ccccc3c2=O)cc1,-12%,1%,-23%,-2%,-16%,20%,/,
NC(=S)n1[nH]c(-c2ccc([N+](=O)[O-])cc2)c(N=Nc2ccccc2[N+](=O)[O-])c1=O,6.3µM*,8%,16µM*,-3%,-21%[11.6 µM],?,/,Pol kappa inh-2=8.4*
Cc1ccccc1C1CC(=O)Oc2cc(C)c(Br)c(C)c21 (stereo not drawn),/,/,/,-13%,/,/,/,
CCc1ccccc1NC(=O)CSc1nc(-c2cccc(Cl)c2)nc2c1Cc1c(CO)cnc(C)c1O2,3%,-4%,1%,-8%,/,-12%,/,
Cc1ccccc1/C=N/n1c(-c2cc(-c3ccccc3)n[nH]2)n[nH]c1=S,-2%,3%,?,0%,-25%,3%,/,
